Nrf2 activator = activates Nrf2 signaling; AREc32 ARE-luciferase reporter (MCF7-derived line), luminescence, 24 h; Potency, µM (titrated, usually from 46.1 µM), without a hit: at the top dose activation, actives largely listed as activators; 0.31% of 410,000 active; further: % of control where 0% means no effect; nearly all actives have a fitted effect of over 65% in size
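Nrf2 activation is followed as ARE-luciferase induction in the AREc32 line after one day of compound treatment; luminescence is read with Steady-Glo.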
Rango complex inh = Rango-importin beta binding inhibition; Rango CFP/YFP FRET sensor + importin beta, 45 min; Potency, µM (highest dose often 92.2 µM), for the others: top-dose inhibition of complex formation; 0.031% of 340,000 active; calls by dose curve;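 further: 0% = DMSO wells and 100% = buffer wells lacking importin beta; nearly all actives have a fitted effect of over 15% in size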
Target sequence (Q14974 whole entry, looked up): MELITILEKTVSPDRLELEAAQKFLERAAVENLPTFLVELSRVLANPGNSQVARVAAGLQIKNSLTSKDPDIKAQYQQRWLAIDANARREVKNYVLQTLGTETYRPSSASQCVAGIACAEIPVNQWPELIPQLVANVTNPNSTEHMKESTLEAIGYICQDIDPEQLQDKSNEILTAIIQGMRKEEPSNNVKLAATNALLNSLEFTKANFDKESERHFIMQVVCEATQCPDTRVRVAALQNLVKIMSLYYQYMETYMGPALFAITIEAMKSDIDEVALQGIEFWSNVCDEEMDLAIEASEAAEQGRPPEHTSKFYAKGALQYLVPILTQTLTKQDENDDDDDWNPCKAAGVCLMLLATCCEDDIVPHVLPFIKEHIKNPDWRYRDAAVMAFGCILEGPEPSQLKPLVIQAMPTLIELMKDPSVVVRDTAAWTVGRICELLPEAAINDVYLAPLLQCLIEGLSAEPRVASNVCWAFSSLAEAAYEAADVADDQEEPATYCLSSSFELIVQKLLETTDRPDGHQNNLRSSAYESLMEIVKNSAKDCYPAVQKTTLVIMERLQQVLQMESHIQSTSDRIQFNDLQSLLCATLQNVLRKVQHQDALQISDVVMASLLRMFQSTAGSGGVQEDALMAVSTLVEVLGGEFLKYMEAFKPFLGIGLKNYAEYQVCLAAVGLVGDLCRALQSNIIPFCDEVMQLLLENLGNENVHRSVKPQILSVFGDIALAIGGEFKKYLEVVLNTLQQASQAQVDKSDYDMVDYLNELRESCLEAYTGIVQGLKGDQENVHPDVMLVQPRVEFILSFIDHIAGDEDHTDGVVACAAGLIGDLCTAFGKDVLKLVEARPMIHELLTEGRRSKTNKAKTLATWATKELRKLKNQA
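Inhibition scored from the CFP 486 nm/YFP 530 nm FRET ratio 45 min after adding 0.125 microM importin beta to 50 nM Rango biosensor preincubated 5 min with compound (room temperature, PBS with DTT, Tween-20, BSA). No-importin wells as positive control.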
Rango dissoc inh = inhibitors of RanGTP-induced Rango-importin beta complex dissociation | O95149+P62826 | Biochemical FRET Rango-importin beta, RanGTP-induced dissociation | Potency, µM (titrated, usually from 46.1 µM), without a hit: top-dose activity change, negative = inhibition | 0.071% of 340,000 active | AID 540253; calls by dose curve; further: % of control where 0% means no effect; nearly all actives have a fitted effect of over 45% in size
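FRET read at 45 min, room temperature: inhibitors block the CFP/YFP signal rise when RanGTP (0.6 uM Ran, 2 mM GTP, 0.2 uM RCC1) frees Rango (0.1 uM) from importin beta (0.25 uM). Pre-read after 5 min compound exposure flags interference.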
A549 viability = A549 cytotoxicity, counter-screen for Nrf2 inhibitors; A549 ARE-Fluc cells, CellTiter-Fluor viability, 18-24 h; Potency, µM (series often up to 46 µM), for inactives: top-dose activity change, negative = cytotoxicity, hits mostly inhibitors; 0.16% of 390,000 active; further: on the % scale 0 is the no-effect control and ±100 the full control effect
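A549 ARE_Fluc cells in 5% FBS OPTI-MEM were exposed to compounds in concentration-response for 18-24 h at 37 deg C. Viability was read by CellTiter-Fluor fluorescence (Ex 405/Em 525) after 30 min, before the luciferase read.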
Nrf2 block = inhibitors of Nrf2 signaling; A549 ARE-Fluc reporter, luciferase luminescence, 18-24 h; Potency, µM (top dose mostly 46 µM), without a hit: at the highest dose activity change, negative = inhibition, hits mostly inhibitors; 2.1% of 360,000 active; further: on the % scale 0 is the no-effect control and ±100 the full control effect; nearly all actives have a fitted effect of over 60% in size
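Nrf2 function is reported as luminescence of an ARE-controlled luciferase in A549 cells. Compounds were tested at several concentrations, and a CellTiter-Fluor read on the same wells flagged cytotoxicity.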
The depositor's hits bear a star; u = inconclusive; x = not tested or not shown; ! = a repeat was not active; [ ] = another dose, or the depositor's remark. Shown are actives, neighbours in structure and some others; about 2.3% of the full set was active somewhere. Unless noted, the call rests on the fitted dose curve; in most records, active means well fitted curve in the direction sought with a large enough effect; inconclusive means small, poorly fitted or top-dose-only effect, or another doubt; inactive means no such curve, though single readings can be large; an effect the other way counts as inactive or inconclusive. Potency means the concentration at half of the fitted maximal effect.

SMILES	Nrf2 activator	Rango complex inh	Rango dissoc inh	A549 viability	Nrf2 block
CC1(C)CC(N2CCN(Cc3ccccc3)CC2)=CC(=[N+]2CCCCC2)C1	-0.6%	u	-8.3%	-18.9%	18.4µM*
COc1ccccc1C1C=C(c2ccccc2)Nc2nnnn21 (centres undefined)	10.9%	u	u	-18.7%	u
O=C(COc1ccc(C(=O)c2ccccc2)cc1)Nc1cccnc1	0.2%	5.2%	-2.2%	u	23.1µM*
Cc1cccc(Nc2nc3ccccc3n3c(N)nnc23)c1	8.7%	x	x	0.0%	16.7%
COc1ccc(NS(=O)(=O)c2ccc(NC(=O)c3ccc(CN4CCOCC4)cc3)cc2)cc1	4.6%	5.1%	0.4%	-2.0%	u
Cc1ccc(C(=O)c2c(N)c(C(=O)Nc3cccc(C(F)(F)F)c3)c3ccccn23)cc1	-1.1%	x	x	8.3%	28.0%
Cn1c(N)c(C(C[N+](=O)[O-])c2c(F)cccc2Cl)c(=O)n(C)c1=O (centres undefined)	15.8µM*	-1.7%	u	-5.0%	10.9%
O=C(CC1(O)C(=O)Nc2cc(Cl)cc(Cl)c21)c1ccccc1O (centres undefined)	15.8µM*	-0.6%	26.5%	-13.1%	-27.1%
CCn1c(=O)c(C)nn2c3ccccc3nc12	0.1%	-0.8%	1.2%	-2.5%	x
CC(C)CNc1nc2c(c(=O)n(C)c(=O)n2C)n1Cc1cccc(Br)c1	-0.4%	-2.3%	1.0%	-0.7%	x
Cc1ccc(-n2c(=O)c3c(cnn3C)n(CC(=O)Nc3cccc(Cl)c3)c2=O)cc1	0.5%	x	x	-7.2%	-0.4%[9.27 µM]
O=C(Nc1ccc([N+](=O)[O-])cc1)/C(=C/c1cccc([N+](=O)[O-])c1)NC(=O)C1CCCCC1	0.7%	1.3%	-4.3%	-4.9%	-10.2%
c1ccc2sc(Sc3ncnc4sccc34)nc2c1	8.91µM*	-2.6%	14.5%	0.3%	u
O=C(c1ccc(Cl)c(S(=O)(=O)N2CCCCCC2)c1)N1CCN(c2ccccc2O)CC1	-0.2%	1.3%	-7.0%	-14.7%	18.4µM*
CCN(CC)CCNC(=S)Nc1ccc2nc(N3CCCC3)cc(C)c2c1	9.0%	-6.2%	-11.4%	5.8µM*	1.5%
Cc1nc2cc(-c3ccc(Cl)cc3)nn2c(C)c1CCC(=O)NC(C)c1ccc2c(c1)OCCO2 (centres undefined)	-3.0%	2.8%	-5.1%	-4.2%	13µM*
O=C(CSCc1ccc(Cl)cc1)Nc1ccccc1O	u	0.8%	7.7%	-0.3%	5.4%
CN(CC(=O)Nc1ccc(F)c(F)c1F)C(=O)/C=C/c1ccco1	12.6µM*	1.4%	0.4%	1.0%	-7.0%
COc1cc(NC(=O)c2ccc(-c3ccc(F)c(F)c3)c3ccoc23)cc(OC)c1OC	-0.4%	x	x	x	x
COC(=O)[C@@]1(C(C)C)N=C(c2cc(OC)c(OC)c(OC)c2)[C@]2(O1)C(=O)N(Cc1ccc(OC)cc1)c1ccc(Br)cc12	-0.7%	x	x	x	x
O=C(NCC1CCOCC1)c1cc(COc2cccc(C(F)(F)F)c2)on1	-0.2%	1.5%	-0.4%	-1.0%	23.1µM*
CCOC(=O)C1=C(C)NC(SCC(N)=O)=C(C#N)C1c1cccs1 (centres undefined)	-0.9%	1.1%	2.3%	0.7%	-6.1%
CN(C)S(=O)(=O)c1cccc(NC(=O)/C=C/c2ccc(S(=O)(=O)N3CCOCC3)cc2)c1	0.6%	0.2%	0.8%	-3.6%	23.1µM*
CCOC(=O)c1ccc2c(c1)n(CC)c(/C=C/N(C)c1ccccc1)[n+]2CC	-0.8%	u	u	u	3.26µM*
CCS(=O)(=O)CCSc1nc(C)cc(C)c1C#N	0.0%	1.4%	-4.4%	-1.0%	0.0%
SMILES	Nrf2 activator	Rango complex inh	Rango dissoc inh	A549 viability	Nrf2 block
COc1ccc(OC)c(C2=NS(=O)(=O)N(C)C(C(=O)Nc3ccc(F)cc3F)=C2)c1	0.4%	1.6%	-0.1%	u	14.6µM*!
O=C(Nc1ccccc1Cl)c1ccc2c(=O)n3c(nc2c1)CCC3	-1.2%	-0.1%	-3.1%	2.2%	u
CCn1c(=O)c2[nH]c(SC)nc2n(CC)c1=O	0.1%	x	x	x	x
O=C(NC(=S)Nc1nc2c(s1)CCCC2)c1ccccc1	2.51µM*	1.7%	-13.2%	-11.5%	u
CCOC(=O)C1=C(C)N=c2s/c(=C/c3cccc([N+](=O)[O-])c3O)c(=O)n2C1c1ccc(OC)cc1OC (centres undefined)	0.2%[9.22 µM]	0.1%	0.3%	16.4µM*	u
Cn1c(NC(=O)/C=C/c2ccccc2)cc(=O)n(C)c1=O	7.08µM*	-0.6%	-16.1%	-2.3%	u
COc1ccc(CCNc2nc(-c3cccnc3)cs2)cc1OC	-0.4%	-4.6%	10.5%	-6.2%	23.1µM*
CCO[C@H]1OC(C(=O)NCc2ccccc2)=C[C@@H](c2ccc(Br)cc2)[C@@H]1CCCO	-0.3%	-0.5%	7.0%	2.1%	-5.5%
Clc1ccc2nc(-c3ccccc3)c(Cc3ccsc3)n2c1	3.8%	x	x	x	x
CCSc1ncc(Cl)c(C(=O)N(Cc2ccc(N(C)C)cc2)Cc2ccco2)n1	10.8%	x	x	-9.9%	18.4µM*
COc1cc(NC(=O)CSc2ncnc3c2cnn3Cc2ccccc2)cc(OC)c1	-0.4%	u	-12.2%	-11.7%	u
CC(=O)Nc1ncc(N=Nc2cccc(C(F)(F)F)c2)s1	u	0.1%	u	11.6µM*	-18.6%
O=C(Nc1ccc2nc(SCC(=O)N3CCCc4ccccc43)sc2c1)c1ccccc1	1.0%	x	x	-14.8%	11.6µM*
O=C(c1ccc(S(=O)(=O)Nc2ccccc2)cc1)N1CCCC(C(F)(F)F)C1 (centres undefined)	0.0%	-2.8%	11.4%	u	25.9µM*
Cc1nc(C)c(-c2csc(Nc3ccc(N)cc3)n2)s1	22.2%	0.5%	12.3%	-20.3%	20.6µM*
O=C(O)Cn1cnc2c(OCc3ccccc3)ncnc21	-1.3%	-2.7%	24.9%	2.3%	-2.4%
Cc1cc2oc(=O)cc(CN3CCN(c4ccccc4)CC3)c2cc1Cl	0.0%	x	x	x	x
CCOC(=O)C(=CNc1ccc(N2CCCCC2)c(S(=O)(=O)Nc2ccccc2OC)c1)C(=O)OCC	0.0%	u	-5.7%	-2.1%	-2.7%
O=C(Nc1cccc(Cl)c1)N1CCN2C(=O)c3ccccc3C12c1ccccc1 (centres undefined)	3.0%	-0.8%	-4.9%	u	20.6µM*
COc1ccc(Cc2c(-c3ccc(C#N)cc3)nc3c4ccccc4ccn23)c(C)c1	7.8%	x	x	x	x
